The campaign covered roughly 48,000 compounds. About 13,000 (27%) showed an effect of 50% or more. The list shows a part of the results.

This assay concerns Wolbachia pipientis. The assay is described as follows: Anti-Wolbachia Cell-Based Screen. The class given is functional. The arrangement: scale not given: in the data most compounds retested in dose-response had high values. The note with it: 5 µM.
As for `O=C(c1csc(-c2ccco2)n1)N1CCN2CCCCC2C1` (stereo not drawn), the “Percent Effect” value was found to be -12.72%.

For `CC(C)(C)c1nc(CC(=O)NC2CCN(C3CC3)C2)cs1` (stereo not drawn), the “Percent Effect” value is listed as -2.238%.

As to `COc1cccc(-n2cc(-c3ccnc(NC(CO)C(C)C)n3)cn2)c1` (stereo not drawn), the “Percent Effect” value worked out at 8.395%.

As to `Cc1cc(-c2nnn(CCNS(C)(=O)=O)n2)ccc1F`, the “Percent Effect” value was -4.563%.

For `CC1CN(Cc2nccn2C)CCN1c1ccc2nncn2n1` (stereo not drawn), the “Percent Effect” value was 2.712%.

On to `O=C(c1ccc(=O)[nH]n1)N1CCCC1CCc1ccccc1` (stereo not drawn), for which the “Percent Effect” value is listed as -7.859%.

As for `O=C(O)C(F)(F)F.O=C(c1ccoc1)N1CCOC2(COCCN(c3ncccn3)C2)C1` (stereo not drawn), the “Percent Effect” value is 21.15%.

Regarding `c1ccc2c(N3CCOCC3)cnnc2c1`, the “Percent Effect” value is on record as 28.28%.

With `O=C(c1ccco1)N1Cc2cnn(CC3CC3)c2C(COCC2CC2)C1` (stereo not drawn), the “Percent Effect” value is 105.1%.

As for `CCCN1CCCN(C(=O)C(CC)N2CCCC2=O)CC1` (stereo not drawn), the “Percent Effect” value came to -5.426%.

As to `O=C(c1ccc(OCC2CC2)cc1)N1CCOCC1c1ncon1` (stereo not drawn), the “Percent Effect” value is given as -1.778%.

On to `CCC1CCC(N(Cc2cc(=O)n(C)c(=O)n2C)C2CC2)CC1` (stereo not drawn), for which the “Percent Effect” value was -6.586%.

Turning to `COc1cccc(-c2noc(-c3ccc(NCC4CC4)nc3)n2)c1OC`, the “Percent Effect” value is given as -9.972%.

Consider `Cc1ccc(S(=O)(=O)N2CCC(N3CCCCC3)CC2)cc1C`, for which the “Percent Effect” value was 2.331%.

Take `CCC1CN(C(=O)c2cnc(-c3cnn(C)c3)s2)CCO1` (stereo not drawn): the “Percent Effect” value is reported as -21.53%.

On to `CN(CCc1ccccc1)Cc1cc(C(=O)N2CCN(C)C(=O)C2)no1`, for which the “Percent Effect” value is 103.8%.

As to `O=C(CCN1C(=O)CCC1=O)Nc1cnn(-c2ccccc2Cl)c1`, the “Percent Effect” value is listed as -6.016%.

As for `CCCNC(=O)CN(C)C1CCN(c2ccc(Cl)cc2)CC1`, the “Percent Effect” value was -1.782%.

In the case of `Cc1cccc(CN2CCC(c3csc4nccn34)CC2)n1.O=CO`, the “Percent Effect” value is given as 151.3%.

With `CCOCc1ccccc1NC(=O)NC1CCN(c2ccccc2)C1` (stereo not drawn), the “Percent Effect” value is given as 9.486%.

As to `O=C(NCC1CC1)C1CN(c2ncccn2)Cc2ccnn2C1.O=C(O)C(F)(F)F.O=C(O)C(F)(F)F` (stereo not drawn), the “Percent Effect” value came to 106%.

Regarding `Cc1occc1C(=O)N1CCc2c(CNS(C)(=O)=O)cncc2C1.Cl`, the “Percent Effect” value stood at 99.94%.

Turning to `CN(C(=O)c1ccc(OCC(F)F)nc1)c1ccc2c(c1)CCO2`, the “Percent Effect” value is listed as 2.001%.

For `CN(C)C(=O)COCc1cncc2c1CCN(C1CCOCC1)C2.O=C(O)C(F)(F)F.O=C(O)C(F)(F)F`, the “Percent Effect” value is 119.4%.

In the case of `Cc1nc(CCNc2ccc(-c3nc(C)c(C)c(=O)[nH]3)cn2)cs1`, the “Percent Effect” value is 1.722%.

With `CN1CCC2(CC1)CN(C(=O)c1onc3ccccc13)CCCN2C`, the “Percent Effect” value is 72.92%.

As for `Clc1cccc(-c2cccc(N3CCC(NC4CCOCC4)CC3)c2)c1`, the “Percent Effect” value is listed as 91.89%.

With `CCn1cnnc1CNC(=O)N1CCCCCC1`, the “Percent Effect” value was found to be 138.5%.

For the compound `CN(CCCc1cc(-c2ccc(F)cc2)n[nH]1)C(=O)CCn1cncn1`, the “Percent Effect” value amounted to -5.05%.

For the compound `COCCCN1C(=O)CC[C@H]2CN(c3cc(C(N)=O)ccn3)CC[C@H]21`, the “Percent Effect” value stood at -7.921%.

As for `COC(=O)c1cccc(C(=O)N2CCN(c3ccc(OC)cc3)CC2)n1`, the “Percent Effect” value came out at 142.3%.

For the compound `Cc1nc(CNC2CCc3nc(C(C)C)nn3C2)oc1C` (stereo not drawn), the “Percent Effect” value stood at 22.08%.

As for `O=C(CCc1cn[nH]c1)N1C[C@H](CO)C[C@H](CN2CCOCC2)C1`, the “Percent Effect” value is reported as -1.636%.

In the case of `CCc1nc2n(n1)CC(NCc1nc(-c3cccnc3)no1)CC2` (stereo not drawn), the “Percent Effect” value is listed as -12.29%.

With `O=C(O)C(F)(F)F.c1c2c(nn1CC1CC1)C(CNC1CCOCC1)OCC2` (stereo not drawn), the “Percent Effect” value is 5.412%.

Regarding `O=C(NCc1cccnc1)[C@H]1CC[C@@H]2[C@@H](CCN2c2ncccn2)O1.O=C(O)C(F)(F)F.O=C(O)C(F)(F)F`, the “Percent Effect” value is recorded as -7.451%.

On to `Cc1cc(CN2CCCC(CNC(=O)Cn3cccn3)C2)oc1C` (stereo not drawn), for which the “Percent Effect” value is -41.99%.

As for `N#Cc1ccc(CN(CC(N)=O)C2CCCC2)cc1`, the “Percent Effect” value is reported as -1.161%.

As for `Cc1cccc(NC(=O)CN(C)C(=O)c2ccc(-n3cccc3)nc2)n1`, the “Percent Effect” value was 6.082%.

In the case of `Cn1cccc1C(=O)N1CCC(c2nccn2Cc2ccncc2)CC1`, the “Percent Effect” value is on record as 14.15%.

Consider `O=C(Nc1ccccc1CCc1ccccn1)NC1CCOCC1`, for which the “Percent Effect” value is listed as -7.389%.

For `F[C@@H]1CN(Cc2nccs2)C[C@@H]1OCc1nc2cnccc2[nH]1`, the “Percent Effect” value is reported as 1.083%.

For the compound `CN1CCC(N2CC[C@H](c3nc4ccc(C(F)(F)F)cc4[nH]3)C2)CC1`, the “Percent Effect” value is -1.878%.

On to `Cc1ccc(CNC(c2ccc(F)cc2)c2nccn2C)o1` (stereo not drawn), for which the “Percent Effect” value is reported as 6.945%.

On to `CCCn1ncc(CN2CCCCC2CCCOC)c1C` (stereo not drawn), for which the “Percent Effect” value is -0.2831%.

Regarding `OC1(CN2CCCCC2)CCN(c2cc(C(F)(F)F)ccn2)C1` (stereo not drawn), the “Percent Effect” value stood at 106.3%.

As to `CC1CCN(C(=O)CCN2Cc3ccccc3C[C@H]2C(N)=O)C1` (stereo partly drawn), the “Percent Effect” value was found to be -2.608%.

As for `O=C(CCn1ccc2ccc(Br)cc21)/N=c1\[nH]nc(C2CCCO2)s1` (stereo not drawn), the “Percent Effect” value was determined as 100.3%.

With `Cc1cnn(CC(C)NCc2c(C)nn(Cc3ccccc3)c2C)c1` (stereo not drawn), the “Percent Effect” value is listed as -7.761%.

For the compound `COCCN1CCC(CNC(=O)C2(c3ccc(Br)cc3)CCCC2)C1` (stereo not drawn), the “Percent Effect” value turned out to be 150.6%.

Take `COCCNC(=O)c1cc(C2CC2)nc2onc(C3CCNC3)c12` (stereo not drawn): the “Percent Effect” value came out at 98.56%.

Consider `CCC(O)CN1CCN(C(=O)c2ccn(-c3cccc(F)c3)n2)CC1` (stereo not drawn), for which the “Percent Effect” value is reported as -17.79%.

`O=C(Nc1c(N2CCCC2)cccc1N1CCCC1)c1ccccn1`: the “Percent Effect” value was -1.766%.

Turning to `Cc1nc(CN2C[C@@H]3CN(c4ncc(F)cn4)C[C@@H]3C2=O)cs1.O=C(O)C(F)(F)F`, the “Percent Effect” value was -12.56%.

On to `CC(=O)N1CC(C)CN(C(=O)c2cscn2)c2ccccc21` (stereo not drawn), for which the “Percent Effect” value came out at 95.98%.

For `Cn1cc(CN2C[C@@H]3OCCN(CC4CCCC4)[C@@H]3C2)cn1`, the “Percent Effect” value is listed as -2.926%.

Consider `O=C(COC1CCCC1)N1CCCC1c1noc(C2CC2)n1` (stereo not drawn), for which the “Percent Effect” value was -26.64%.

For `O=C(COCc1ccccc1)N1CCN(Cc2ccccc2F)C(=O)C1`, the “Percent Effect” value stood at -37.48%.

On to `COc1cc(C(=O)N2CC(Oc3ccccc3Cl)C2)ccn1`, for which the “Percent Effect” value is recorded as -4.351%.

`Cn1c(=O)c2sccc2n(Cc2ccccc2)c1=O`: the “Percent Effect” value came to -1.761%.

With `CS(=O)(=O)NCCN1CCOC2(CCc3ccccc32)C1` (stereo not drawn), the “Percent Effect” value is reported as 9.722%.

Turning to `O=C(c1cnc(-c2ncccn2)s1)N1CCCC(n2cccn2)C1` (stereo not drawn), the “Percent Effect” value came out at 84.63%.

Take `Cc1cccc(CCC(=O)N2CCOCC2c2c(C)n[nH]c2C)c1` (stereo not drawn): the “Percent Effect” value is 9.952%.

For the compound `CCN(CC)S(=O)(=O)N1CCCC1CC(=O)c1cccs1` (stereo not drawn), the “Percent Effect” value is on record as 1.947%.

With `O=C(O)C(F)(F)F.O=C1N(Cc2cccnc2)CCC12CCCN(c1ncc(F)cn1)C2` (stereo not drawn), the “Percent Effect” value worked out at 109.4%.

As for `Cc1ccc(NC2CCN(C(=O)c3ccncc3)CC2)nn1`, the “Percent Effect” value is listed as 119.5%.

Turning to `Cc1nc(C)c(C(=O)NCCNC(=O)c2ccc(F)cc2F)s1`, the “Percent Effect” value came to 5.73%.

With `c1ccc(-c2nccc(CNCC3CCCN3c3cccnn3)n2)cc1` (stereo not drawn), the “Percent Effect” value is 1.65%.

Consider `CNC(=O)CN1CCC(NC(=O)C(C)Oc2ccccc2C#N)CC1` (stereo not drawn), for which the “Percent Effect” value was 0.1216%.

As for `COc1cc(F)ccc1C(C(=O)O)N(C)CCN1CCCC1` (stereo not drawn), the “Percent Effect” value was -2.761%.

For `CN(C)C(C(=O)Nc1nccs1)c1c(F)cccc1Cl` (stereo not drawn), the “Percent Effect” value came to -1.745%.

`COc1ncnc(N)c1CNCCOc1ccccc1Cl`: the “Percent Effect” value was -0.9521%.

With `Cc1cc(C(=O)NC2CCCOc3cc(Cl)ccc32)n(C)n1` (stereo not drawn), the “Percent Effect” value stood at 104.1%.

Take `Cc1cn2nc(N3CCCCC3Cn3cccn3)sc2n1` (stereo not drawn): the “Percent Effect” value worked out at 120.6%.

Take `COCCN1CCC(CNC(=O)C2(c3cc(C)cc(C)c3)CCC2)C1` (stereo not drawn): the “Percent Effect” value was found to be 8.369%.

`CC(C)c1nsc(NC2CCOC3(CCCC3)C2)n1` (stereo not drawn): the “Percent Effect” value is reported as -5.666%.

Regarding `CC(C)c1nnc(CN2CCCC2Cn2cncn2)o1` (stereo not drawn), the “Percent Effect” value is listed as 2.76%.

In the case of `CC(c1ccccn1)N(C)C(=O)CN1CCN(c2ccccn2)CC1` (stereo not drawn), the “Percent Effect” value is -2.14%.

`CC(SCCS(C)(=O)=O)c1nc(Cc2ccccc2)no1` (stereo not drawn): the “Percent Effect” value is -6.547%.

For `Cn1c(Cn2ccnc2)nnc1C1CCCN(Cc2ccncc2)C1` (stereo not drawn), the “Percent Effect” value was -0.06506%.

On to `O=C(C1CCSCC1)N1CCC2(CC1)COC(COCC1CC1)C2` (stereo not drawn), for which the “Percent Effect” value is given as 0.4038%.

Take `COc1cc(C2CC(=O)NCc3nc4sccn4c32)cc(OC)c1O` (stereo not drawn): the “Percent Effect” value was -15.83%.

As for `CNc1ncc(CN(C)c2nccc(CCC(F)(F)F)n2)cn1`, the “Percent Effect” value is -7.876%.

Consider `COCC(=O)NC[C@]12COC[C@H]1CN(c1ncc(F)cn1)C2.O=C(O)C(F)(F)F`, for which the “Percent Effect” value is -9.196%.

On to `Cc1cc(C(C)NC(=O)c2c[nH]c(=O)c(Cl)c2)c(C)o1` (stereo not drawn), for which the “Percent Effect” value is on record as -8.782%.

For `COC(=O)N1CCc2ccccc2C1C(=O)NCc1ccco1` (stereo not drawn), the “Percent Effect” value was 14.18%.

Take `CCCC(=O)N(CCCN1CCOCC1)c1nc2c(Cl)cccc2s1.Cl`: the “Percent Effect” value is 31%.

Consider `CCc1nc(C2CCCN(C(=O)CN(C)S(C)(=O)=O)C2)no1` (stereo not drawn), for which the “Percent Effect” value was 1.006%.

On to `CCc1nccn1C1CCCN(C(=O)c2ccc3nncn3c2)C1` (stereo not drawn), for which the “Percent Effect” value is recorded as -7.143%.

Take `CC1CN(c2ccc(CNC(=O)c3ccn(C)c(=O)c3)cn2)CCO1` (stereo not drawn): the “Percent Effect” value was -2.154%.

Take `Cc1cc(C)c(CNC(=O)NCCNc2ncccn2)c(=O)[nH]1`: the “Percent Effect” value is -4.444%.

Consider `COc1ccccc1C1(CNc2ccc(C(=O)N(C)C)cn2)CC1`, for which the “Percent Effect” value is 4.76%.

In the case of `CCc1nccn1C1CCCN(C(=O)c2cnn3ccc(C)nc23)C1` (stereo not drawn), the “Percent Effect” value was found to be -1.055%.

For `O=C(NCCC1CN(C2CCCC2)CCO1)c1cc(=O)[nH]c(=O)[nH]1` (stereo not drawn), the “Percent Effect” value is reported as 90.1%.

On to `CC(C#N)CNS(=O)(=O)c1ccc(F)c(Br)c1` (stereo not drawn), for which the “Percent Effect” value is -7.227%.

`CN(Cc1csc(-c2ccccc2)n1)C(=O)CCn1ccccc1=O`: the “Percent Effect” value was determined as -32.35%.

With `CC(=O)NC1CCCN(C(=O)NCc2cccnc2N(C)C)C1` (stereo not drawn), the “Percent Effect” value was 9.234%.

Regarding `CN(Cc1ccc(-n2ccnc2)cc1)CC1CCCN1c1cccnn1` (stereo not drawn), the “Percent Effect” value is reported as 126.9%.

The values are drawn from ChEMBL document CHEMBL3988442, “University of Dundee, Small-Polar-MMV Screening Library” (2021).
